According to PubChem BioAssay:
Several values for one entry are separate records, joined by “and”; a condition that tells them apart may be missing. Equal values may be shown once. Results filed as inconclusive are left out. Activity calls are given as the source filed them.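 The calls were made as follows, unless noted: active = normalized viability below 100% at a tested concentration; inactive = the rest.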

What was measured:
[1] = growth inhibition of DIPG glioma cells, dose response, cell-based, SU-DIPG-XVII, MIPE5.0, CellTiter-Glo, qHTS (AID 1347060; cut-off not given, nearly all actives have AC50 up to about 26 µM;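 as to AC50: cells exposed to compound for 48 hours before viability readout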); details: SU-DIPG-XVII viability, CellTiter-Glo ATP luminescence
[2] = growth inhibition of DIPG glioma cells, dose response, cell-based, SU-DIPG-XIII, MIPE4.0, CellTiter-Glo, qHTS (AID 1347061; cut-off not given, nearly all actives have AC50 up to about 37 µM;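 also: cells exposed to compound for 48 hours before readout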); details: SU-DIPG-XIII viability, CellTiter-Glo ATP luminescence
[3] = growth inhibition of DIPG glioma cells, dose response, cell-based, SU-DIPG-IV, MIPE4.0, CellTiter-Glo, qHTS (AID 1347063; cut-off not given, nearly all actives have AC50 up to about 30 µM;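 also: compound exposure lasted 48 hours before the viability readout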); details: SU-DIPG-IV viability, CellTiter-Glo ATP luminescence
[4] = viability loss in pontine glioma line – cell-based, SU-DIPG-XXV, MIPE5.0, CellTiter-Glo, qHTS, dose response (AID 1347065; cut-off not given, nearly all actives have AC50 up to about 26 µM;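 also: cells exposed to compound for 48 hours before ATP readout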); details: CellTiter-Glo ATP luminescence
[5] = JHH-DIPG-1 glioma cell viability, MIPE5.0 library, CellTiter-Glo luminescence, qHTS (AID 1347067; cut-off not given, nearly all actives have AC50 up to about 26 µM;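 also: cells exposed to compound for 48 hours before readout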); details: JHH-DIPG-1 glioma viability, CellTiter-Glo ATP luminescence
[6] = sensitizers of A549 cells to miR-34 induction, primary screen, imaging, A549 dox-inducible miR-34, nuclei and caspase counts (AID 1347080;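 active = compounds whose cell count with miR-34 switched on is under 0.7 times the count with it off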); details: A549 miR-34 inducible, Hoechst nuclei count, 48 h
[7] = modifiers of HSF1 nuclear foci, imaging, Selleck Cancer Library (AID 1347162; in the data active = plate-normalised HSF1 focus index below about 0.46); details: human cells, at 10 µM; SSMD: measured here: HSF1 foci SSMD mean; cell count: measured here: cell number; plate-normalised HSF1 focus index: stronger effect = lower value
[8] = survival rescue of mitochondrial mutant cells in low glucose, primary screen, MELAS cybrids, Rieske KO mouse fibroblasts, CellTiter-Glo (AID 1508586;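 active = mean z-score across replicates of 1.96 or higher in either the MELAS or the Rieske mutant cell line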;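 also: z relative to plate mean and SD of compound and empty wells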)
[9] = ovarian cancer cell viability with rucaparib, profiling panel, oncology-focused library, rucaparib conditional (AID 1508598); details: patient-derived ovarian cancer cells, CellTiter-Glo viability, 144 h, stronger effect = lower value
[10] = SU-DIPG-VI glioma cell viability, MIPE4.0 library, CellTiter-Glo luminescence, qHTS (AID 1347066; cut-off not given, nearly all actives have AC50 up to about 30 µM;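 also: cells exposed to compound for 48 hours before readout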); details: CellTiter-Glo ATP luminescence
[11] = SU-DIPG-XXV glioma cell viability, MIPE5.0 library, qHTS (AID 1347068; cut-off not given, nearly all actives have IC50 up to about 30 µM)
[12] = growth inhibition of DIPG glioma cells, dose response, cell-based, SU-DIPG-XIII, MIPE5.0, CellTiter-Glo, qHTS (AID 1347064; cut-off not given, nearly all actives have AC50 up to about 23 µM;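 as to AC50: cells exposed to compound for 48 hours before the viability read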); details: SU-DIPG-XIII viability, CellTiter-Glo ATP luminescence
[13] = stronger effect = lower value, cell number ratio, induced over uninduced
[14] = measured here: relative caspase fold change +Dox/-Dox
[15] = measured here: total cells with miR-34 induction, stronger effect = lower value
[16] = measured here: total cells without miR-34 induction
[17] = MELAS cybrid survival, CellTiter-Glo 48 h, stronger effect = higher value
[18] = Rieske KO mouse fibroblast survival, CellTiter-Glo 72 h
[19] = at 0.000305 µM, OCI-C5x cells, with rucaparib 10 µM, 100% = cells with rucaparib alone
[20] = at 0.000305 µM, OCI-C5x cells, without rucaparib
[21] = at 0.000305 µM, OCI-P5x cells, with rucaparib 20 µM, 100% = cells with rucaparib alone
[22] = at 0.000305 µM, OCI-P5x cells, without rucaparib
[23] = at 0.00122 µM, OCI-C5x cells, with rucaparib 10 µM, 100% = cells with rucaparib alone
[24] = at 0.00122 µM, OCI-C5x cells, without rucaparib
[25] = at 0.00122 µM, OCI-P5x cells, with rucaparib 20 µM, 100% = cells with rucaparib alone
[26] = at 0.00122 µM, OCI-P5x cells, without rucaparib
[27] = at 0.00488 µM, OCI-C5x cells, with rucaparib 10 µM, 100% = cells with rucaparib alone
[28] = at 0.00488 µM, OCI-C5x cells, without rucaparib
[29] = at 0.00488 µM, OCI-P5x cells, with rucaparib 20 µM, 100% = cells with rucaparib alone
[30] = at 0.00488 µM, OCI-P5x cells, without rucaparib
[31] = at 0.0195 µM, OCI-C5x cells, with rucaparib 10 µM, 100% = cells with rucaparib alone
[32] = at 0.0195 µM, OCI-C5x cells, without rucaparib
[33] = at 0.0195 µM, OCI-P5x cells, with rucaparib 20 µM, 100% = cells with rucaparib alone
[34] = at 0.0195 µM, OCI-P5x cells, without rucaparib
[35] = at 0.0781 µM, OCI-C5x cells, with rucaparib 10 µM, 100% = cells with rucaparib alone
[36] = at 0.0781 µM, OCI-C5x cells, without rucaparib
[37] = at 0.0781 µM, OCI-P5x cells, with rucaparib 20 µM, 100% = cells with rucaparib alone
[38] = at 0.0781 µM, OCI-P5x cells, without rucaparib
[39] = at 0.313 µM, OCI-C5x cells, with rucaparib 10 µM, 100% = cells with rucaparib alone
[40] = at 0.313 µM, OCI-C5x cells, without rucaparib
[41] = at 0.313 µM, OCI-P5x cells, with rucaparib 20 µM, 100% = cells with rucaparib alone
[42] = at 0.313 µM, OCI-P5x cells, without rucaparib
[43] = at 1.25 µM, OCI-C5x cells, with rucaparib 10 µM, 100% = cells with rucaparib alone
[44] = at 1.25 µM, OCI-C5x cells, without rucaparib
[45] = at 1.25 µM, OCI-P5x cells, with rucaparib 20 µM, 100% = cells with rucaparib alone
[46] = at 1.25 µM, OCI-P5x cells, without rucaparib
[47] = at 5 µM, OCI-C5x cells, with rucaparib 10 µM, 100% = cells with rucaparib alone
[48] = at 5 µM, OCI-C5x cells, without rucaparib
[49] = at 5 µM, OCI-P5x cells, with rucaparib 20 µM, 100% = cells with rucaparib alone
[50] = at 5 µM, OCI-P5x cells, without rucaparib

Cc1cn(-c2cc(NC(=O)c3ccc(C)c(Nc4nccc(-c5cccnc5)n4)c3)cc(C(F)(F)F)c2)cn1
inactive: outcome [2] | fold change [6, 13] 0.874 | plate-normalised HSF1 focus index [7] 1.05 | viability [9, 19] 106% | viability [9, 20] 116% | viability [9, 21] 103% | viability [9, 22] 105% | viability [9, 23] 108% | viability [9, 24] 117% | viability [9, 25] 100% | viability [9, 26] 101% | viability [9, 27] 109% | viability [9, 28] 116% | viability [9, 29] 103% | viability [9, 31] 105% | viability [9, 32] 127% | viability [9, 33] 102% | viability [9, 35] 117% | viability [9, 36] 116% | viability [9, 38] 104% | viability [9, 39] 107% | viability [9, 40] 118% | viability [9, 41] 116% | viability [9, 42] 103% | viability [9, 43] 127% | viability [9, 44] 117% | viability [9, 47] 139% | viability [9, 48] 116%
1440: cell count [6, 16]
7680: cell count [7]
0.941: fold change [6, 14]
-0.657: z-score [8, 18]
1260: cell count [6, 15]
active: AC50 [1] 10.5 µM | AC50 [3] 8.33 µM | AC50 [4] 10.5 µM | AC50 [5] 11.8 µM | z-score [8, 17] 3.41 | viability [9, 30] 98.8% | viability [9, 34] 91.4% | viability [9, 37] 98.7% | viability [9, 45] 97.7% | viability [9, 46] 91.7% | viability [9, 49] 68% | viability [9, 50] 30.3%
0.723: SSMD [7]

CO[C@H]1C[C@@H]2CC[C@@H](C)[C@@](O)(O2)C(=O)C(=O)N2CCCC[C@H]2C(=O)O[C@H]([C@H](C)C[C@@H]2CC[C@@H](OP(C)(C)=O)[C@H](OC)C2)CC(=O)[C@H](C)/C=C(\C)[C@@H](O)[C@@H](OC)C(=O)[C@H](C)C[C@H](C)/C=C/C=C/C=C/1C
inactive: outcome [2]
active: AC50 [1] 18.6 µM | AC50 [3] 23.5 µM | AC50 [4] 16.6 µM | AC50 [5] 20.9 µM

COc1ccc(-c2oc3c(CC=C(C)C)c(OC4O[C@H](CO)[C@@H](O)[C@H](O)[C@H]4O)cc(O)c3c(=O)c2OC2O[C@@H](C)[C@H](O)[C@@H](O)[C@H]2O)cc1 (some centres not stated)
inactive: outcome [1] | outcome [2] | outcome [4] | outcome [5] | outcome [11]
active: AC50 [3] 14.8 µM | AC50 [10] 14.8 µM

CC(C)(C)c1cc(NC(=O)Nc2ccc(-c3cn4c(n3)sc3cc(OCCN5CCOCC5)ccc34)cc2)no1
-2.86: z-score [8, 18]
0.734: SSMD [7]
0.781: fold change [6, 14]
6520: cell count [6, 15]
inactive: outcome [2] | outcome [11] | fold change [6, 13] 1 | plate-normalised HSF1 focus index [7] 1.05 | viability [9, 19] 105% | viability [9, 20] 104% | viability [9, 23] 112% | viability [9, 27] 105% | viability [9, 31] 107% | viability [9, 32] 101% | viability [9, 33] 103% | viability [9, 35] 111% | viability [9, 36] 112% | viability [9, 39] 115% | viability [9, 40] 108% | viability [9, 43] 108% | viability [9, 44] 128% | viability [9, 47] 100% | viability [9, 48] 107%
6510: cell count [6, 16]
7630: cell count [7]
active: AC50 [1] 23.5 µM | AC50 [12] 14.8 µM | AC50 [4] 16.6 µM | AC50 [5] 20.9 µM | z-score [8, 17] 4.33 | viability [9, 21] 87.1% | viability [9, 22] 82.2% | viability [9, 24] 95% | viability [9, 25] 93.1% | viability [9, 26] 87% | viability [9, 28] 88.6% | viability [9, 29] 91.7% | viability [9, 30] 93.5% | viability [9, 34] 93.7% | viability [9, 37] 86.7% | viability [9, 38] 90.6% | viability [9, 41] 82.2% | viability [9, 42] 99% | viability [9, 45] 83.4% | viability [9, 46] 87.4% | viability [9, 49] 31.2% | viability [9, 50] 70.6%

Nc1nc(=O)n([C@H]2C[C@H](O)[C@@H](CO)O2)cc1F
inactive: outcome [1] | outcome [2] | outcome [3] | outcome [4] | outcome [10] | outcome [5] | outcome [11]

O=S(=O)(O)CCSSCCS(=O)(=O)O
0.692 and 0.976: fold change [6, 14]
active: viability [9, 19] 98.2% | viability [9, 37] 98.4% | viability [9, 38] 98.9% | viability [9, 42] 97.9% | viability [9, 45] 94.1% | viability [9, 46] 89.9% | viability [9, 49] 90.1% | viability [9, 50] 88.4%
9460 and 8440: cell count [6, 16]
8910 and 7810: cell count [6, 15]
0.587: z-score [8, 18]
inactive: outcome [1] | outcome [2] | outcome [12] | outcome [4] | outcome [10] | outcome [5] | outcome [11] | fold change [6, 13] 0.942 and 0.926 | z-score [8, 17] -0.449 | viability [9, 20] 108% | viability [9, 21] 105% | viability [9, 22] 108% | viability [9, 23] 106% | viability [9, 24] 106% | viability [9, 25] 105% | viability [9, 26] 103% | viability [9, 27] 102% | viability [9, 28] 103% | viability [9, 29] 101% | viability [9, 30] 100% | viability [9, 31] 100% | viability [9, 32] 107% | viability [9, 33] 105% | viability [9, 34] 104% | viability [9, 35] 100% | viability [9, 36] 104% | viability [9, 39] 100% | viability [9, 40] 105% | viability [9, 41] 101% | viability [9, 43] 127% | viability [9, 44] 101% | viability [9, 47] 116% | viability [9, 48] 101%
